# Among all 420,000 compounds or so, about 64,000 (15%) were called active. Not shown: some 27% with an inconclusive outcome. The list is a sample of the results. Values without a mark were called inactive. Calls come from the whole dose curve; as a rule, active = well fitted inhibition curve with a large enough effect; inconclusive = small, poorly fitted or top-dose-only effect; inactive = flat fitted curve, though single readings scatter.
# Assay: qHTS for Inhibitors of human tyrosyl-DNA phosphodiesterase 1 (TDP1): qHTS in cells in absence of CPT; note: nearly all actives have a fitted effect of over 55% in size
# Details: DT40 Tdp1-/- hTDP1 cells, no CPT, ATP luminescence, 48 h; activity change, negative = growth inhibition: at 46.2 µM (top of the series)
# Procedure, shortened: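 Chicken DT40 Tdp1-/- cells complemented with human TDP1, screened without camptothecin (DMSO vehicle only), 400 cells/well. Compounds pin-transferred, cells incubated at 37 °C for at least 48 hr. Growth read as ATP-dependent luminescence (CellTiter-Glo, 30 min at RT).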
# % is set by controls: 0 for no effect and ±100 for the full control effect; potency is the fitted concentration of half-maximal effect.
Compound,"activity change, negative = growth inhibition",Potency
CCOC(=O)N1CCN(C(=O)c2ccc(CN(c3ccc(C)c(C)c3)S(C)(=O)=O)cc2)CC1,,23.1 µM (active)
Cc1nc2ccccc2n1C(=O)N1CCOCC1,-2.07%,
Cc1cc(C)nc(SCc2nnc(SCC(=O)Nc3ncc(C)s3)n2Cc2ccco2)n1,-21.5%,
Cc1cc2c(cc1C)NC1(C[C@H]3CCC(=O)N4CC[C@@H](C1)[C@@H]34)C(=NC(C)(C)CC(C)(C)C)N2 (some centres undefined),,20 µM (active)
Cc1c(S(=O)(=O)O)oc2c1C(=O)C(=O)c1c-2ccc2c1CCCC2(C)C,-8.76%,
O=C(NCC1CCC(C(=O)O)CC1)OCc1ccccc1 (centres undefined),-0.127%,
CCc1cccc(NC(=O)COC(=O)C2CCN(c3ccc(C(F)(F)F)cn3)CC2)c1,,8.2 µM (active)
COC(=O)CN1C(=S)N(c2ccccc2)C(=O)C1CC(=O)Nc1ccc(Cl)cc1 (centres undefined),-25.1%,
Cn1nccc1CNC(=O)c1ccnn1C,8.62%,
CCCS(=O)(=O)N1CCCC(C(=O)NCc2ccco2)C1 (centres undefined),-13.9%,
COc1ccc(S(=O)(=O)N(C)C[C@H]2Oc3c(NC(=O)Nc4ccc5c(c4)OCO5)cccc3C(=O)N([C@H](C)CO)C[C@@H]2C)cc1,,20.6 µM (active)
O=C(Cn1nnc(N2CCCCC2)n1)c1ccc(Cl)c(Cl)c1,-10.8%,
C/C(COc1ccccc1)=N\NC(=O)c1nnn(-c2nonc2N)c1-c1ccc(C)cc1,-14.1%,
CCC(C)N(C(=O)COC(=O)C1C(C(=O)OC)=C(C)NC(C)=C1C(=O)OC)C1CCS(=O)(=O)C1 (centres undefined),18.7%,
Cc1[nH]c2ccccc2c1SCC(=O)Nc1nccs1,-6.86%,
CS(=O)(=O)c1ccc(C(=O)OCC(=O)NNC(=O)COc2ccc(Cl)cc2)cc1,-4.53%,
COc1ccc2c(c1)NC(=O)C2CC(=O)N1CCOc2c(cc(-c3cnc4ccccc4c3)cc2OC)C1 (centres undefined),,18.4 µM (active)
O=C(CSCc1c(F)cccc1Cl)NCC1CCCO1 (centres undefined),-9.7%,
COc1ccccc1CNC(=O)c1ccc(CS(=O)(=O)c2ccccc2)o1,-26.6%,
Cn1cccc1C(=O)N1CCC[C@@]2(CCN(Cc3nccs3)C2)C1,-6.43%,
Cc1c(Nc2cc(N3CCCC(C)C3)c3nonc3c2[N+](=O)[O-])c(=O)n(-c2ccccc2)n1C (centres undefined),10.8%,
COc1ccc(C)cc1N(C)C(=O)c1coc(=O)c2ccccc12,-19.8%,
O=C(Nc1ccccc1)/C(=C/c1ccc([N+](=O)[O-])cc1)NC(=O)c1ccccc1,-20.7%,
CCOC(=O)C1=C(c2ccccc2)O/C(=C(/C(=O)OC)C(F)(F)F)S1,-21.6%,
CCOC(=O)[C@]12CCC=C1N(Cc1ccccc1)C(=O)[C@H](CC(=O)N1CCCC1)C2,-25.7%,
CC(=O)NC(=S)Nc1ccc(NC(=O)c2cccnc2)cc1,7.62%,

Compound,"activity change, negative = growth inhibition",Potency
CCC(C)NC(=O)/C=C/c1ccc(S(=O)(=O)NCc2ccco2)cc1 (centres undefined),-2.93%,
COc1ccccc1C(=O)NC(=O)COC(=O)C1CC1,-0.675%,
CC(C)(C)c1ccc(S(=O)(=O)N2CCN(C(=O)c3ccc4c(c3)C(=O)N(Cc3ccncc3)C4=O)CC2)cc1,-20.4%,
Cc1cc(F)ccc1NC(=O)C(C)n1c2ccccc2c2nc(=O)cc(C)n21 (centres undefined),-0.709%,
CN(O)C(=S)c1ccccc1,,0.164 µM (active)
O=C(Nc1ccc(-c2cscn2)cc1)C1CCCN(Cc2ccc(CO)o2)C1 (centres undefined),-0.798%,
CCN1CCN(C(=O)C2CCCN(S(=O)(=O)c3ccc(OC)c(OC)c3)C2)CC1 (centres undefined),-26.3%,
CCC1CCC/C1=N\NC(=O)c1ccc(Cl)cc1 (centres undefined),-9.86%,
N#C/C=C(/c1ccc(F)cc1)N1CCOCC1,-5.74%,
Cc1ccc(C)c(Nc2nnc(-c3ccc(C)c(S(=O)(=O)N4CCCCC4)c3)c3ccccc23)c1,,9.2 µM (active)
CCN(CC)Cc1nc2sc(C)c(C)c2c(=O)[nH]1,15.3%,
Cc1cccc(N2CCN(C(=O)c3ccc4c(c3)CCN4S(=O)(=O)c3ccccc3)CC2)c1C,,6.51 µM (active)
CC[C@@H]1CCCCc2ccccc2[C@@H](C(=O)C[C@H](O)CC(C)=O)OC1=O,-13.8%,
c1ccc(Nc2nc(N3CCOCC3)c3ccccc3n2)cc1,,16.4 µM (active)
CCCCc1cc2c(s1)CCCC/C2=N/O,-9.17%,
Cc1ccc(NC(=O)[C@H](Cc2ccccc2)NC(=O)CC[C@H]2O[C@@H](n3ccc(=O)[nH]c3=O)[C@H](O)[C@@H]2O)cc1C,3.83%,
CCC1CCCCN1CCCNC(=O)C1CCC(Cn2c(=O)[nH]c3ccccc3c2=O)CC1 (centres undefined),4.53%,
CC(C)(C)c1ccc(S(=O)(=O)NC(=O)C2(C)CCN2C(=O)CC2CC2)cc1 (centres undefined),-2.27%,
CCc1nc2c(OCc3ccc(C(F)(F)F)cc3)cccn2c1N(C)C(=O)CC(C)C,,20.6 µM (active)
O=C(NCc1ccccc1Cl)c1csc([C@@H]2O[C@H](CO)[C@@H](O)[C@H]2O)n1,-14.7%,
Nc1c(N(CCO)C(=O)C2CCCCC2)c(=O)[nH]c(=O)n1Cc1ccccc1,-28.9%,
CC(C)(C)NC(=O)/C(=C/c1cccnc1)NC(=O)c1ccco1,2.45%,
COc1ccc(N2C(=O)C3CCCN3C2c2cccs2)cc1 (centres undefined),-5.08%,
CCOc1cc(/C=N/NC(=O)OC)ccc1OCCSc1ccc(Cl)cc1,-27.1%,
Cc1ccc(OCC(=O)Nc2ccc(S(=O)(=O)Nc3ccccn3)cc2)cc1,-17.3%,
O=C(CSc1ncn[nH]1)Nc1nc2c(F)c(F)c(F)cc2s1,-26.3%,

Compound,"activity change, negative = growth inhibition",Potency
COc1ccc(F)c(CN2CCC3(CCC(CNC(=O)c4ccn(C)n4)O3)CC2)c1 (centres undefined),-14.8%,
O=C(NCCN=C1NS(=O)(=O)c2ccccc21)c1ccc(S(=O)(=O)N2CCOCC2)cc1,-8%,
O=C(CCn1c(=O)c2sccc2n(Cc2ccc(F)cc2)c1=O)NCc1ccc2c(c1)OCO2,-25.3%,
CC(=O)Nc1ccc(S(=O)(=O)N2CCn3cccc3C2C)cc1 (centres undefined),7.81%,
Cc1cc(OC(=O)c2ccc(Cl)cc2)cc(=O)n1C,-48.6%,
COc1ccc(NC(=O)/C(N=Nc2cccc(S(=O)(=O)Nc3ccc(SC(F)F)cc3)c2)=C(\C)O)cc1,-19.8%,
COc1ccc(C(=O)N(C)Cc2ccc(OC)c(OC)c2OC)cc1S(=O)(=O)N1CCOCC1,21.5%,
COc1ccc(-c2cc(=O)oc3cc(OC(C)C(=O)NCC4CCC(C(=O)O)CC4)ccc23)cc1 (centres undefined),-16.3%,
O=[N+]([O-])c1ccc(S(=O)(=O)N2CCN(c3nc(-c4ccccc4)nc4ccccc34)CC2)cc1,-8.56%,
Nc1nc(SCc2ccc([N+](=O)[O-])cc2)c2ncn(C3OC(CO)C(O)C3O)c2n1 (centres undefined),-26.2%,
COc1ccccc1CNC(=O)CCn1c(=O)sc2ccccc21,-9.01%,
CC(CC(=O)N1CCN(c2ccccc2)CC1)c1ccccc1 (centres undefined),-24%,
COc1ccc(C2/C(=C(/O)c3ccc4c(c3)CC(C)O4)C(=O)C(=O)N2Cc2ccncc2)cc1 (centres undefined),2.22%,
COc1ccc(C(=O)Nc2nc(-c3ccc(OC)cc3)c(-c3ccc([N+](=O)[O-])cc3)s2)cc1,,9.2 µM (active)
CN1CCN(c2ccc(S(=O)(=O)N3CCCCC3)cc2NC(=O)Cc2ccccc2F)CC1,-28.7%,
COc1ccc(C)cc1-n1c(-c2ccc(C)cc2)cc2c1CC(C)(C)CC2=O,,8.2 µM (active)
CSc1nnc(C2CCCN(CC(=O)Nc3ccccc3N3CCOCC3)C2)n1C(C)C (centres undefined),-22%,
COc1ccc(Cl)cc1NC(=O)CN(C)C(=O)c1cc(-c2cccs2)nn1-c1ccccc1,,18.4 µM (active)
CC(=O)Nc1ccc(NC(=O)CN2CCCC(C)C2)c(Cl)c1 (centres undefined),-19.7%,
O=C(NCCc1ccccn1)c1nc(Cn2cc([N+](=O)[O-])cn2)no1,3.68%,
O=c1[nH]c(-c2cccs2)nc2ccccc12,-14.4%,
CCn1nc(C)cc1C(=O)N1CCCC(C(=O)c2cccc(OC)c2)C1 (centres undefined),-29.3%,
O=C(Cn1cnc2c(oc3ccccc32)c1=O)Nc1ccc(OC(F)(F)F)cc1,-3.72%,
COC(=O)c1c(NC(=O)C(=O)N2CCCCC2)sc2c1CC(C)(C)OC2,0.589%,
CCc1ccc(N(CC(=O)NCc2cccnc2)S(=O)(=O)c2ccccc2)cc1,-24.9%,
C=CCN1C=C(C(=O)c2ccccc2)C(=O)CC1,-0.111%,

Compound,"activity change, negative = growth inhibition",Potency
Cc1noc(C)c1S(=O)(=O)Nc1ccc(C(=O)N2CCN(c3ccc(F)cc3)CC2)cc1,-25.6%,
COc1ccc(OC)c(NC(=O)Cn2c(=O)n(Cc3ccccc3)c(=O)c3ccccc32)c1,-29.5%,
CCCNC(=O)c1cc(C2CCCN(C(=O)c3ccc4c(c3)CCO4)C2)on1 (centres undefined),6.81%,
COc1ccc(CCNCC(O)Cn2ccc3ccccc32)cc1OC (centres undefined),-22%,
O=C(c1cc2ccccc2o1)N1CCN(S(=O)(=O)c2ccc(Cl)s2)CC1,,14.6 µM (active)
CN(C)N=Nc1ccc2nc[nH]c2c1,-13.4%,
O=C(CSc1ncccn1)NC(=O)NCc1ccccc1,-8.73%,
Cc1cccc(NC(=O)Nc2cccc(Oc3c(F)c(F)c(F)c(F)c3F)c2)c1,,18.4 µM (active)
Cc1nn(CC(=O)NCc2ccccn2)c(C)c1[N+](=O)[O-],-0.287%,
O=C(CCc1ccc(S(=O)(=O)N2CCOCC2)cc1)OCC(=O)c1ccc(Br)cc1,1.67%,
COc1ccc(Cl)cc1NC(=O)CN(C)C(=O)c1cc2ccccc2cc1OC,,18.4 µM (active)
CCn1c(SCC(=O)N(C)C2CCS(=O)(=O)C2)nnc1-c1cccs1 (centres undefined),9.93%,
Cc1cc(=O)n2c3c(cccc13)CCC2,-12%,
Cc1ccc(-n2nc(C)c(C(=O)O)c2-n2cccc2)cc1,-1.81%,
Cc1ccc(CN2CCN(Cc3cccc(C)n3)CC2CCO)cc1 (centres undefined),-6.22%,
CCCSc1nsc(N)n1,-9.3%,
Cc1cc2c(C)nc(N/N=C/c3ccccc3)nc2o1,-27.5%,
CCC1CCCCN1CCNC(=O)c1[nH]c(C)c(C(C)=O)c1C (centres undefined),1.81%,
COc1ccc(CNC(=O)C2CCN(S(=O)(=O)N3CCOCC3)CC2)cc1,-3.42%,
COc1ccc([C@H]2CC(=O)C=C(/C=C/c3ccccc3)C2)cc1,-10.5%,
CCC1C(=O)NCCN1C(=O)c1ccc2nc(Cc3ccc(OC)cc3)oc2c1 (centres undefined),10.5%,
COc1ccccc1N1CCC(N2CCN(CC(C)(C)C)C(CCO)C2)CC1 (centres undefined),-21.9%,
CSc1ncnc2c1ncn2CCCNCC(C)c1ccccc1 (centres undefined),-10.2%,
CC(=O)c1ccc(N2CCN(CC(=O)Nc3ccccc3N3CCOCC3)CC2)cc1,,10.3 µM (active)
CCN(CC)C(=O)CSc1nc2ccccc2n1CC(=O)N1CCN(c2ccccc2OC)CC1,-28%,
Cc1noc(C)c1-c1ccc(C(=O)NCc2ccncc2)c2occc12,,8.2 µM (active)
